Values joined by “and” are separate entries in the source; they are usually repeats but may differ in a detail not shown here. Equal values may be shown once. Read-outs that look alike come from different tables or passages of the source.
What was measured:
FLT3-autoinhibited = conditions: concentration: 1 μM, replicates: in singlicate, n = 1
FLT3 = conditions: concentration: 1 μM, replicates: in singlicate, n = 1
FLT4 = conditions: concentration: 1 μM, replicates: in singlicate, n = 1
FRK = conditions: concentration: 1 μM, replicates: in singlicate; n = 1
FYN = conditions: concentration: 1 μM, replicates: in singlicate, n = 1
GAK = conditions: concentration: 1 μM, replicates: in singlicate, n = 1
GCN2(Kin.Dom.2,S808G) = test system: T1, GCN2(Kin.Dom.2,S808G); conditions: concentration: 1 μM, replicates: in singlicate; n = 1
T1 construct: gene EIF2AK4

GRK1 = conditions: concentration: 1 μM, replicates: in singlicate, n = 1
GRK2 = test system: T2, GRK2; conditions: concentration: 1 μM, replicates: in singlicate, n = 1
T2 construct: gene ADRBK1

GRK3 = test system: T3, GRK3; conditions: concentration: 1 μM, replicates: in singlicate, n = 1
T3 construct: gene ADRBK2
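Also: KINOMEscan kinase panel screen.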

SMILES | %Inh (FLT3-autoinhibited) | %Inh (FLT3) | %Inh (FLT4) | %Inh (FRK) | %Inh (FYN) | %Inh (GAK) | %Inh (GCN2(Kin.Dom.2,S808G)) | %Inh (GRK1) | %Inh (GRK2) | %Inh (GRK3) | %Inh (FLT3-autoinhibited; 1 µM) | %Inh (FLT3; 1 µM) | %Inh (FLT4; 1 µM) | %Inh (FYN; 1 µM) | %Inh (GAK; 1 µM) | %Inh (GRK1; 1 µM) | %Inh (GRK2; 1 µM) | %Inh (GRK3; 1 µM)
Cc1cccc(-c2nc(-c3ccc(S(C)(=O)=O)cc3)sc2-c2ccncc2)c1 | 2% | 14% | 8% | 0% | 0% | 5% | 0% | 0% | 0% | 3% | – | – | – | – | – | – | – | –
CN1c2ccc(NCc3ccc(F)cc3)cc2-c2c(cnn2C)S1(=O)=O | 24% | 12% | 0% | 10% | 12% | 0% | 0% | 11% | 0% | 0% | – | – | – | – | – | – | – | –
COc1cc(Nc2nccc(N3CCC(NC(=O)c4cccc(NC(C)=O)c4)C3)n2)cc(OC)c1OC (stereo not drawn) [GSK1379754] | 6% | 50% | 23% | 16% | 35% | 44% | 17% | 0% | 0% | 18% | – | – | – | – | – | – | – | –
COc1cc2c(cc1OC[C@@H](O)CO)ncc1c3ccc(C#N)cc3[nH]c21 | 90% | 97.5% | 7% | 0% | 0% | 98.9% | 82% | 16% | 13% | 0% | – | – | – | – | – | – | – | –
Nc1nccc(-c2c(-c3ccc(F)cc3)ncn2C2CCN(CC(F)(F)F)CC2)n1 [SB-236560] | 0% | 18% | 21% | 1% | 0% | 15% | 48% | 18% | 16% | 0% | – | – | – | – | – | – | – | –
COc1ccc(CNC(=O)NC2CCN(c3ccnc(Nc4ccc(OC)cc4)n3)C2)cc1 (stereo not drawn) [GSK1379727] | 0% | 7% | 0% | 0% | 38% | 0% | 11% | 0% | 0% | 48% | – | – | – | – | – | – | – | –
Cc1nnc(-c2ccc(C)c(-c3ccc(C(=O)Nc4ccc(NS(C)(=O)=O)cc4)cc3)c2)o1 [GW702865] | 0% | 0% | 8% | 0% | 17% | 0% | 10% | 0% | 0% | 0% | – | – | – | – | – | – | – | –
Cc1c2ccc(N(C)c3ccnc(Nc4cccc(S(N)(=O)=O)c4)n3)cc2nn1Cc1ccccc1.Cl.Cl [GW787226] | 29% | 98.5% | 99.9% | 65% | 75% | 0% | 62% | 0% | 0% | 0% | – | – | – | – | – | – | – | –
O=c1cc(N2CCOCC2)nc2n(Cc3cccc(F)c3)ccn12 [GSK2297430] | 0% | 24% | 9% | 8% | 1% | 14% | 0% | 0% | 0% | 0% | – | – | – | – | – | – | – | –
NS(=O)(=O)c1cccc(-c2ccc3nccc(-c4cccc(S(N)(=O)=O)c4)c3c2)c1 [GW867253] | 0% | 0% | 0% | 0% | 0% | 14% | 3% | 27% | 0% | 0% | – | – | – | – | – | – | – | –
NCCNS(=O)(=O)c1ccc(-c2ccnc3[nH]ccc23)cc1 [GSK977617] | – | – | – | 0% | – | – | 0% | – | – | – | 27% and 39% | 87% and 73% | 48% and 21% | 25% and 16% | 46% and 19% | 75% and 52% | 4% and 0% | 12% and 36%
O=C(c1ccc(-c2cc(-c3c[nH]nc3-c3ccccn3)ccn2)cc1)N1CCOCC1 [GW812171] | 0% | 1% | 0% | 0% | 0% | 34% | 0% | 26% | 0% | 20% | – | – | – | – | – | – | – | –
CCCCCc1nc2c(N)ncnc2n1CCCCC [SKF-97255] | 0% | 0% | 0% | 0% | 0% | 0% | 4% | 38% | 0% | 6% | – | – | – | – | – | – | – | –
Fc1ccc(-c2nn3c(OCC(F)(F)F)cccc3c2-c2ccncc2)cc1 [GW514784] | 0% | 4% | 0% | 5% | 0% | 85% | 0% | 0% | 0% | 45% | – | – | – | – | – | – | – | –
CC(=O)Nc1ccc(COc2ccc(Nc3ccnc4cc(-c5ccccn5)ccc34)cc2)cc1.Cl [GW440148] | 38% | 98% | 99.9% | 0% | 47% | 8% | 0% | 0% | 0% | 17% | – | – | – | – | – | – | – | –
Cc1ccc(C(=O)NCC(N)=O)cc1-n1c(C)cc(OCc2ccc(F)cc2F)c(Br)c1=O | 0% | 13% | 0% | 25% | 20% | 6% | 0% | 20% | 0% | 0% | – | – | – | – | – | – | – | –
CN(C1=C(c2ccccc2)C(=O)NC1=O)c1ccccc1 [SB-334860] | 3% | 0% | 20% | 2% | 39% | 7% | 0% | 9% | 8% | 7% | – | – | – | – | – | – | – | –
Cc1cn2c(=O)cc(N3CCOCC3)nc2n1Cc1cccc(Cl)c1Cl [GSK2334006] | 10% | 13% | 39% | 28% | 23% | 35% | 12% | 2% | 3% | 0% | – | – | – | – | – | – | – | –

Source: publication PMC5540273 (PLoS ONE, 2017)
